Bioassay records from PubChem.
T cruzi growth-1 – T. cruzi intracellular proliferation inhibitors, primary screen, cell-based, beta-gal Tulahuen parasites, NIH3T3 host, luminescence; T. cruzi beta-gal in NIH3T3, GalScreen luminescence, 90 h; inhibition, % at 8.34 µM; hit rate 5.9% among 77,000; AID 624255, 2012;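 active means mean inhibition above about 93%, with at least 55% of replicates each passing it, limit read from the data, passing the limit was not always enough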
Pf Dd2 inh – P. falciparum Dd2 growth inhibitors, primary screen, SYBR Green fluorescence, single dose replicates; 72 h; hits give low values; activity change, % at 10 µM; hit rate 2.3% among 94,000; AID 1159554, 2015; in the data active means activity change below about -80%
C diff HTS – C. difficile growth inhibitors, primary screen, HTS | Clostridium difficile clinical isolate growth, OD600, 24 h; hits give low values | growth activity, negative = inhibition, % at 16 µg/mL (by protocol) | hit rate 0.25% among 86,000 | AID 1259249, 2017;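 active means mean growth activity at or below -80% and every replicate also at or below -80%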;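 further: 0% = DMSO wells and -100% = levofloxacin 16 µg/mL wells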
T cruzi growth-2 – T. cruzi intracellular proliferation inhibitors, confirmation, cell-based, NIH3T3 host, beta-gal parasite, luminescence, cherry-pick; T. cruzi beta-gal in NIH3T3, GalScreen luminescence, 90 h; shares compounds with T cruzi growth-1; hit rate 72% among 5,600; inhibition, % at 8.35 µM; AID 651739, 2012;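 active means mean replicate inhibition above about 95% and at least 55% of replicates individually reaching it, limit read from the data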
T cruzi growth-3 – inhibitors of intracellular T. cruzi replication, confirmation, NIH3T3 host cells, beta-gal parasites, cherry-pick, set 2 | shares compounds with T cruzi growth-1 | T. cruzi beta-gal in NIH3T3, GalScreen luminescence, 90 h | inhibition, % at 2.09 µM | hit rate 21% among 5,600 | AID 651740, 2012;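 active means mean inhibition above about 95%, with at least 55% of replicates also reaching it, limit read from the data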;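 further: plate controls were neutral control median for no effect and positive control median for full effect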
NIH3T3 tox – cytotoxicity in mouse NIH/3T3 fibroblasts, confirmation, cytotoxicity control for T. cruzi proliferation inhibitor project, cell-based, cherry-pick, single point. hit rate 14% among 5,600. cytotoxicity (signal decrease), % at 8.35 µM. shares compounds with T cruzi growth-1. NIH/3T3 viability, CellTiter-Glo ATP luminescence, 90 h. AID 651742, 2012;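 active means mean signal decrease across replicates above about 35% based on untreated-well scatter, with enough replicates individually passing, limit read from the data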;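 further: 0% = median of neutral control wells and 100% = median of positive control wells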
NIH3T3 tox 2 – NIH/3T3 fibroblast cytotoxicity, confirmation, cytotoxicity control, cell-based, cherry-pick, single point, set 2; shares compounds with T cruzi growth-1; NIH/3T3 viability, CellTiter-Glo ATP luminescence, 90 h; inhibition, % at 24.9 µM; hit rate 56% among 5,600; AID 651744, 2012;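 active means mean loss of cell viability signal at or above a set limit, and enough replicates individually reaching it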;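 further: 0% = median of neutral control wells and 100% = median of positive control wells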
An asterisk follows results filed as active; ? = inconclusive; · = no result shown. Compounds with a hit are over-represented: about 6.8% of the library has one in this group of screens.

SMILES	T cruzi growth-1	Pf Dd2 inh	C diff HTS	T cruzi growth-2	T cruzi growth-3	NIH3T3 tox	NIH3T3 tox 2
N#C[C@H]1[C@H](c2ccc(C#CC3CCCC3)cc2)[C@H](CO)N1S(=O)(=O)c1ccccc1	90.5	-9.2	-4.3	·	·	·	·
C[C@@H]1CN([C@H](C)CO)C(=O)Cc2cc(NC(=O)Cc3ccccc3)ccc2O[C@@H]1CN(C)S(=O)(=O)c1ccc(Cl)cc1	71.8	-31.3	22.8	·	·	·	·
COc1ccc(S(=O)(=O)N(C)C[C@@H]2Oc3ccc(NC(=O)Cc4cn(C)c5ccccc45)cc3C(=O)N([C@H](C)CO)C[C@@H]2C)cc1	100.9*	-85.3*	-5.5	97.3*	20.4	10.3	63.5*
COc1cccc(C#Cc2ccc([C@@H]3[C@@H](C#N)N(C(=O)c4ccccn4)[C@@H]3CO)cc2)c1	107.9*	-28.2	8.2	107.9*	78.3	0.9	-31.8
Cc1ccc(-c2ccc3c(c2)O[C@H](CN(C)S(C)(=O)=O)[C@@H](C)CN([C@@H](C)CO)S3(=O)=O)cc1	21.0	-5.8	-14.0	·	·	·	·
O=S(=O)(Cc1ccccc1)N1CCCCN2[C@@H](CO)[C@@H](c3ccc(C#Cc4ccccc4)cc3)[C@@H]2C1	-11.6	-53.6	38.7	·	·	·	·
C[C@H](CO)N1C[C@H](C)[C@H](CN(C)S(=O)(=O)c2ccc(F)cc2)Oc2ncc(C#Cc3ccc(C(F)(F)F)cc3)cc2C1=O	111.9*	-49.0	6.2	104.5*	102.9*	25.9	35.4*
Cc1ccc(S(=O)(=O)N(C)C[C@@H]2Oc3cc(C#Cc4ccccc4)ccc3S(=O)(=O)N([C@H](C)CO)C[C@@H]2C)cc1	·	-43.2	4.6	·	·	·	·
C[C@@H]1CN([C@@H](C)CO)C(=O)c2cc(C#Cc3ccccc3)cnc2O[C@H]1CN(C)C(=O)CN(C)C	·	-78.1	-4.9	·	·	·	·
COc1ccc2c3c(n(C)c2c1)[C@@H](CO)N(C(=O)Nc1ccc(F)cc1)CC31CN(C(=O)NC2CCCC2)C1	·	-66.0	41.4	·	·	·	·
O=C(NCC1CC1)[C@H]1[C@H](CO)[C@H]2Cn3c(ccc(-c4ccncc4)c3=O)[C@@H]1N2CC1CC1	27.4	-6.5	-2.1	·	·	·	·
COc1ccc(S(=O)(=O)N(C)C[C@@H]2Oc3c(NC(=O)C4CCOCC4)cccc3C(=O)N([C@@H](C)CO)C[C@H]2C)cc1	68.5	-7.3	·	·	·	·	·
CC(C)CC#Cc1ccc2c(c1)O[C@H](CN(C)C(=O)Nc1ccccc1F)[C@H](C)CN([C@@H](C)CO)S2(=O)=O	51.3	-26.9	3.8	·	·	·	·
C[C@H](O)C#Cc1cnc2c(c1)C(=O)N([C@H](C)CO)C[C@@H](C)[C@H](CN(C)C(=O)c1ccccc1)O2	91.7	32.0	3.1	·	·	·	·
O=C(C[C@@H]1CC[C@@H]2[C@H](COC[C@@H](O)CN2C(=O)Nc2ccc(C(F)(F)F)cc2)O1)NCC1CCCCC1	·	-16.0	58.3	·	·	·	·
Cn1cnc(S(=O)(=O)N2CC[C@@H]3[C@@H](CO)Nc4ccc(-c5ccccc5)cc4[C@@H]32)c1	104.4*	-45.9	-20.4	96.3*	86.4	-13.4	-7.6
COc1ccc(-c2ccc([C@@H]3[C@H](CO)N4CCCCN(S(=O)(=O)c5cccs5)C[C@@H]34)cc2)cc1	91.5	-50.9	3.6	·	·	·	·
COc1cccc(C(=O)Nc2ccc3c(c2)C(=O)N(C)C[C@@H](OC)[C@@H](C)CN(CCc2ccccc2)[C@H](C)CO3)c1	61.4	-29.9	·	·	·	·	·
OC[C@H]1[C@H](c2ccc(C#Cc3ccccc3)cc2)[C@@H]2CN(CC3CCOCC3)CCCCN12	?	-63.1	46.9	105.6*	56.5	30.9	106.2*
C[C@@H]1CCCCO[C@H](CN(C)Cc2ccc3c(c2)OCO3)[C@H](C)CN([C@@H](C)CO)C(=O)c2cc(NC(=O)Nc3ccc(C(F)(F)F)cc3)ccc2O1	121.8*	-85.9*	-39.3	95.9*	115.7*	122.1*	103.5*
CC(C)(O)c1cn([C@H]2C[C@@H]3O[C@@H](CO)CC[C@@H]3O[C@@H]2CCc2ccc(-c3ccncc3)cc2)nn1	·	1.5	2.1	·	·	·	·
C[C@H]1CN([C@@H](C)CO)C(=O)Cc2cc(NC(=O)Nc3cccc4ccccc34)ccc2O[C@@H]1CN(C)Cc1ccccc1	89.6	-27.9	2.3	·	·	·	·
C[C@H](CO)N1C[C@H](C)[C@H](CN(C)C(=O)NC2CCCCC2)OCCCC[C@H](C)Oc2ccc(NS(=O)(=O)c3ccccc3)cc2C1=O	93.6*	-63.2	7.5	?	38.1	-6.1	0.1
CCCC#Cc1ccc([C@@H]2[C@@H](CO)N3CCCCN(Cc4ccncc4)C[C@H]23)cc1	108.7*	-35.6	-2.4	98.3*	44.8	35.0*	66.8*
CC=Cc1ccc2n(c1=O)C[C@@H]1[C@@H](CO)[C@H](C(=O)N3CCc4ccccc4C3)[C@H]2N1Cc1ccccc1 (mixture of isomers)	84.8	-6.5	9.0	·	·	·	·
O=C([C@@H]1[C@@H](CO)[C@@H]2Cn3c(cccc3=O)[C@H]1N2CC1CC1)N1CCc2ccccc2C1	121.4*	·	-10.0	-8.2	-10.3	18.0	11.9
Cn1cnc(S(=O)(=O)N2CCCCN3[C@@H](CO)[C@@H](c4ccc(-c5ccccc5)cc4)[C@@H]3C2)c1	114.1*	23.9	-2.5	4.7	-12.2	-15.3	39.7*
Cc1noc(C)c1S(=O)(=O)Nc1ccc2c(c1)C(=O)N([C@H](C)CO)C[C@H](C)[C@@H](CN(C)C(=O)Nc1ccc3c(c1)OCO3)OCCCC[C@H](C)O2	34.7	-30.6	-0.7	·	·	·	·
CCC(=O)N1CC2(C1)CN(C(=O)c1ccccn1)[C@@H](CO)c1c2c2ccc(OC)cc2n1C	·	34.9	2.0	·	·	·	·
